Test results taken from PubChem BioAssay AID720519 (National Center for Advancing Translational Sciences (NCATS), 2013).
Records with an inconclusive call do not appear. The source made the active and inactive calls. The call rests on the fitted dose curve; in most records, active means well fitted activation curve with a large enough effect; inconclusive means small, poorly fitted or top-dose-only effect; inactive means flat fitted curve, though single readings scatter.

assay: qHTS for Inhibitors of Cell Surface uPA Generation: Confirmatory Assay for Cherry-picked Compounds; details: cell surface uPA activity generation, qHTS confirmation; series mostly up to 115 µM; inhibition: at the top concentration; on inhibition: 0% is about no effect
Outline: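 RAW 264.7 cells at 4000/well, incubated overnight, then treated with compounds. After 24 h at 37 C, viability was read by ATPlite luminescence. An increase in signal indicates blocked uPA-dependent LF entry.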
Potency means the concentration at half of the fitted maximal effect.

SMILES | inhibition | Potency
Cc1ccc(C)c(S(=O)(=O)Nc2ccccc2C(=O)Nc2cc(C)on2)c1 | -2.99% (inactive) | 
O=C(CN1CCOC1=O)N1CCCC(Nc2ccc(F)c(F)c2)C1 (centres undefined) | -0.931% (inactive) | 
COC(=O)c1c(NC(=O)c2c(OC)cccc2OC)sc2c1C(C(=O)OC)CC2 (centres undefined) |  | 29.3 µM (active)
O=C(O)c1ccccc1/C=N/NC(=S)NC1CCCCC1 | 0.423% (inactive) | 
Cc1ccc(Cl)cc1NC(=O)c1ccccc1OCC(=O)N1CCOCC1 | 1.32% (inactive) | 
CCOc1cc(C)c(S(=O)(=O)N2CCCCC2)cc1C | -2.77% (inactive) | 
CCOc1cc(/C=C(\C#N)C(=O)NCc2cccnc2)ccc1O | -2.42% (inactive) | 
Cc1ccc(NC(=O)C(C)S)cc1 (centres undefined) | -3.16% (inactive) | 
Cc1ccc(NC(=O)c2ccc(=O)[nH]n2)cc1S(=O)(=O)Nc1ccccc1Cl | 1.5% (inactive) | 
CCc1ccccc1NC(=O)CN(C)C(=O)CSc1nnc(Nc2cccc(C)c2C)s1 | -2.94% (inactive) | 
COc1cc2oc(=O)ccc2cc1[C@H](O)[C@@H](O)C(C)(C)O | -1.24% (inactive) | 
O=C1OCC/C1=C\c1ccc(O)cc1 | -2.46% (inactive) | 
O=C(NCCc1ccccc1)C1CCC(=O)N(Cc2cccc(C(F)(F)F)c2)C1 (centres undefined) | -2.36% (inactive) | 
O=C(Cn1cnc2c(OCc3ccccc3)ncnc21)NCCCN1CCCC1=O | -2.76% (inactive) | 
CCc1ccc(N2CC(C(=O)Nc3ccc4c(c3)OCO4)CC2=O)cc1 (centres undefined) | 1.98% (inactive) | 
COc1ccc(C(=O)CC2(C(=O)O)CCCCC2)cc1 | -1.31% (inactive) | 
COc1ccc(C(C)=O)cc1CSC(=N)N | -2.18% (inactive) | 
O=C(COc1cc2oc(=O)cc(-c3ccccc3)c2cc1Cl)NC(Cc1c[nH]c2ccc(O)cc12)C(=O)O (centres undefined) | 0.485% (inactive) | 
Cc1cccc(C(=O)NC2CCN(CC(=O)N3CCOCC3)CC2)c1 | -1.99% (inactive) | 
